Assay results: PubChem BioAssay AID1159580 (chemical genetic matrix, 2015)
The campaign covered roughly 5,500 compounds. About 2,000 (36%) were called active. Roughly 18% stayed inconclusive and do not appear here. Rule as the data show it: active = normalized growth mostly below about 0.91 (no sharp cut-off); inconclusive = no clear call, values can overlap the other calls; inactive = mostly above about 0.92. Some of the results follow.

Assay: chemical genetic growth profiling, strain panel (AID 1159580);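 also: tested at 20 µM; growth read once vehicle control cultures reached saturation at 30 °C; 1 = growth at the plate median or of vehicle wells; lower values mean less growth of the strain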
Settings: growth OD

Measured: normalized growth

COc1c(O)cc2c(c1O)[C@H]1O[C@H](CO)[C@@H](O)[C@H](O)[C@@H]1OC2=O
inactive: S. cerevisiae deletion strains, locus YKL009W, strain mrt4, hits give low values 1.01 | S. cerevisiae deletion strains, locus YKL068W, hits give low values 1.01 | S. cerevisiae deletion strains, locus YKL085W, strain MDH1 (second series), hits give low values 1 | S. cerevisiae deletion strains, locus YKL085W, strain MDH1, hits give low values 1 | S. cerevisiae deletion strains, locus YKL160W, strain elf1, hits give low values 1.03 | S. cerevisiae deletion strains, locus YKL190W, strain CNB1, hits give low values 0.975 | S. cerevisiae deletion strains, locus YKR001C, strain vps1, hits give low values 1.01 | S. cerevisiae deletion strains, locus YKR026C, strain gcn3, hits give low values 1.01 | S. cerevisiae deletion strains, locus YKR091W, strain srl3, hits give low values 1.02 | S. cerevisiae deletion strains, locus YLL001W, strain dnm1, hits give low values 1.03 | S. cerevisiae deletion strains, locus YLL026W, hits give low values 1.01 | S. cerevisiae deletion strains, locus YLL041C, strain sdh2, hits give low values 1.02 | S. cerevisiae deletion strains, locus YLR027C, strain aat2, hits give low values 1.02 | S. cerevisiae deletion strains, locus YLR039C, strain RIC1, hits give low values 1.04 | S. cerevisiae deletion strains, locus YLR058C, strain SHM2, hits give low values 0.986 | S. cerevisiae deletion strains, locus YLR102C, strain apc9, hits give low values 1 | S. cerevisiae deletion strains, locus YLR113W, strain HOG1, hits give low values 0.985 | S. cerevisiae deletion strains, locus YLR221C, strain rsa3, hits give low values 1.02 | S. cerevisiae deletion strains, locus YLR258W, strain gsy2, hits give low values 1.04 | S. cerevisiae deletion strains, locus YLR262C, strain YPT6 (second series), hits give low values 1.06 | S. cerevisiae deletion strains, locus YLR262C, strain YPT6, hits give low values 1.07 | S. cerevisiae deletion strains, locus YLR268W, strain sec22, hits give low values 1.01 | S. cerevisiae deletion strains, locus YLR320W, strain mms22, hits give low values 1.05 | S. cerevisiae deletion strains, locus YLR330W, strain CHS5, hits give low values 1.01 | S. cerevisiae deletion strains, locus YLR342W, strain FKS1 (second series), hits give low values 0.902 | S. cerevisiae deletion strains, locus YLR342W, strain FKS1, hits give low values 1.02 | S. cerevisiae deletion strains, locus YLR357W, strain rsc2, hits give low values 1.01 | S. cerevisiae deletion strains, locus YLR370C, strain arc18, hits give low values 1.02 | S. cerevisiae deletion strains, locus YLR371W, strain rom2, hits give low values 1.01 | S. cerevisiae deletion strains, locus YLR384C, strain iki3, hits give low values 1.01 | S. cerevisiae deletion strains, locus YLR418C, strain cdc73, hits give low values 1.02 | S. cerevisiae deletion strains, locus YML016C, strain PPZ1, hits give low values 1 | S. cerevisiae deletion strains, locus YML032C, strain rad52, hits give low values 0.999 | S. cerevisiae deletion strains, locus YML120C, strain ndi1, hits give low values 1.03 | S. cerevisiae deletion strains, locus YML124C, strain tub3, hits give low values 1.01 | S. cerevisiae deletion strains, locus YMR058W, strain fet3, hits give low values 1.01 | S. cerevisiae deletion strains, locus YMR078C, strain ctf18, hits give low values 1.01 | S. cerevisiae deletion strains, locus YMR125W, strain sto1, hits give low values 1.02 | S. cerevisiae deletion strains, locus YMR129W, hits give low values 1.02 | S. cerevisiae deletion strains, locus YMR205C, strain PFK2, hits give low values 1.03 | S. cerevisiae deletion strains, locus YMR223W, strain ubp8, hits give low values 0.993 | S. cerevisiae deletion strains, locus YMR231W, strain pep5, hits give low values 1.02 | S. cerevisiae deletion strains, locus YMR263W, strain SAP30, hits give low values 0.993 | S. cerevisiae deletion strains, locus YMR307W, strain GAS1, hits give low values 0.828 | S. cerevisiae deletion strains, locus YNL067W, strain RPL9B, hits give low values 0.97 | S. cerevisiae deletion strains, locus YNL071W, strain lat1, hits give low values 1.03 | S. cerevisiae deletion strains, locus YNL128W, strain TEP1, hits give low values 1.01 | S. cerevisiae deletion strains, locus YNL153C, strain GIM3, hits give low values 0.999 | S. cerevisiae deletion strains, locus YNL183C, strain NPR1, hits give low values 0.933 | S. cerevisiae deletion strains, locus YNL209W, strain ssb2, hits give low values 1.02 | S. cerevisiae deletion strains, locus YNL233W, strain BNI4, hits give low values 0.939 | S. cerevisiae deletion strains, locus YNL248C, strain rpa49, hits give low values 1.01 | S. cerevisiae deletion strains, locus YNL250W, strain rad50, hits give low values 1.02 | S. cerevisiae deletion strains, locus YNL271C, strain bni1, hits give low values 1.02 | S. cerevisiae deletion strains, locus YNL298W, strain CLA4, hits give low values 1.02 | S. cerevisiae deletion strains, locus YNL307C, strain MCK1, hits give low values 1.01 | S. cerevisiae deletion strains, locus YNL322C, strain KRE1 (second series), hits give low values 1.02 | S. cerevisiae deletion strains, locus YNR049C, strain mso1, hits give low values 1.02 | S. cerevisiae deletion strains, locus YNR052C, strain pop2, hits give low values 0.998 | S. cerevisiae deletion strains, locus YOL006C, strain TOP1, hits give low values 0.973 | S. cerevisiae deletion strains, locus YOL012C, strain htz1 0.964 | S. cerevisiae deletion strains, locus YOL147C, strain pex11, hits give low values 1 | S. cerevisiae deletion strains, locus YOR001W, strain rrp6, hits give low values 1.01 | S. cerevisiae deletion strains, locus YOR061W, strain CKA2, hits give low values 0.995 | S. cerevisiae deletion strains, locus YOR069W, strain VPS5, hits give low values 0.985 | S. cerevisiae deletion strains, locus YOR070C, strain gyp1, hits give low values 1.01 | S. cerevisiae deletion strains, locus YOR080W, strain dia2, hits give low values 1.02 | S. cerevisiae deletion strains, locus YOR083W, strain WHI5, hits give low values 1.03 | S. cerevisiae deletion strains, locus YOR106W, strain vam3, hits give low values 1.02 | S. cerevisiae deletion strains, locus YOR136W, strain idh2, hits give low values 1.02 | S. cerevisiae deletion strains, locus YOR144C, strain elg1, hits give low values 1.01 | S. cerevisiae deletion strains, locus YOR184W, strain ser1, hits give low values 1.02 | S. cerevisiae deletion strains, locus YOR231W, strain MKK1, hits give low values 0.961 | S. cerevisiae deletion strains, locus YOR265W, strain rbl2, hits give low values 1.02 | S. cerevisiae deletion strains, locus YOR270C, strain vph1, hits give low values 1.06 | S. cerevisiae deletion strains, locus YOR290C, strain snf2, hits give low values 0.992 | S. cerevisiae deletion strains, locus YOR316C, strain cot1, hits give low values 1.01 | S. cerevisiae deletion strains, locus YPL051W, strain arl3, hits give low values 1.01 | S. cerevisiae deletion strains, locus YPL055C, strain LGE1, hits give low values 0.967 | S. cerevisiae deletion strains, locus YPL078C, strain atp4, hits give low values 1.03 | S. cerevisiae deletion strains, locus YPL106C, strain sse1, hits give low values 1.02 | S. cerevisiae deletion strains, locus YPL240C, strain hsp82, hits give low values 1.02 | S. cerevisiae deletion strains, locus YPL241C, strain CIN2, hits give low values 0.991 | S. cerevisiae deletion strains, locus YPL256C, strain CLN2, hits give low values 0.935 | S. cerevisiae deletion strains, locus YPR119W, strain clb2, hits give low values 1.01 | S. cerevisiae deletion strains, locus YPR141C, strain kar3, hits give low values 1.01 | S. cerevisiae deletion strains, locus YPR163C, strain tif3, hits give low values 1 | S. cerevisiae deletion strains, locus YPR167C, strain met16, hits give low values 1.02 | S. cerevisiae deletion strains, strain wtn01, hits give low values 1.01 | S. cerevisiae strains, strain wild type, hits give low values 0.957
